Results from PubChem BioAssay (NCI).
About 83,000 compounds went through this panel and 20% of them were active in at least one assay; those are over-represented in the sample as a whole.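 Cells were grown in 96-well plates and exposed to the test compound at a single concentration for 48 hours; results are reported as percent growth, with values below 10 considered active.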

What was measured:
Assay in all cases: NCI-60 one-dose screen, 48 h (100 = growth as untreated, 0 = no growth, -100 = all killed)
SK-MEL-2 melanoma = details: 10 µM unless noted
SN12C renal = details: 10 µM unless noted
UO-31 renal = details: 10 µM unless noted
TK-10 renal = details: 10 µM unless noted
ACHN renal = details: 10 µM unless noted
CAKI-1 renal = details: 10 µM unless noted
A498 renal = details: 10 µM unless noted
MOLT-4 leukemia = details: 10 µM unless noted
SR leukemia = details: 10 µM unless noted
RPMI-8226 leukemia = details: 10 µM unless noted
OVCAR-8 ovarian = details: 10 µM unless noted
OVCAR-4 ovarian = details: 10 µM unless noted
SK-OV-3 ovarian = details: 10 µM unless noted
IGROV1 ovarian = details: 10 µM unless noted
CCRF-CEM leukemia = details: 10 µM unless noted
OVCAR-5 ovarian = details: 10 µM unless noted
OVCAR-3 ovarian = details: 10 µM unless noted
HS 578T breast = details: 10 µM
NCI/ADR-RES ovarian = details: 10 µM unless noted

Measured: growth

Oc1ccc(Cl)cc1-c1cc(-c2ccccc2Cl)[nH]n1
inactive: SK-MEL-2 melanoma 77.5% | SN12C renal 69.5% | UO-31 renal 38.6% | TK-10 renal 86.8% | ACHN renal 59% | CAKI-1 renal 75.9% | A498 renal 96.1% | MOLT-4 leukemia 28.5% | SR leukemia 41.9% | RPMI-8226 leukemia 42.3% | OVCAR-8 ovarian 71.1% | OVCAR-4 ovarian 13.3% | SK-OV-3 ovarian 76.9% | IGROV1 ovarian 34.2%

CC(=O)c1c(O)c(C)c(O)c2c1OC1=CC(=O)/C(=C(/C)N)C(=O)C12C (centres undefined)
inactive: SK-MEL-2 melanoma 94.8% | SN12C renal 92.8% | UO-31 renal 77.8% | TK-10 renal 99.4% | ACHN renal 88.4% | CAKI-1 renal 87.1% | CCRF-CEM leukemia 93.1% | SR leukemia 69% | RPMI-8226 leukemia 68.6% | OVCAR-8 ovarian 81.8% | OVCAR-5 ovarian 98.5% | OVCAR-4 ovarian 88.1% | SK-OV-3 ovarian 101% | IGROV1 ovarian 89.1% | OVCAR-3 ovarian 103% | HS 578T breast 91.5%

CCCCCCCCCCCCCCC(C(=O)OCC)C(=O)OCC
inactive: SK-MEL-2 melanoma 112% | SN12C renal 101% | UO-31 renal 93% | TK-10 renal 117% | ACHN renal 98.3% | CAKI-1 renal 90.8% | A498 renal 105% | MOLT-4 leukemia 109% | SR leukemia 116% | RPMI-8226 leukemia 104% | OVCAR-8 ovarian 103% | OVCAR-5 ovarian 103% | OVCAR-4 ovarian 109% | SK-OV-3 ovarian 112% | IGROV1 ovarian 103% | OVCAR-3 ovarian 110% | NCI/ADR-RES ovarian 104%

CC(=O)[C@H]1CC[C@H]2[C@@H]3CC[C@H]4CC=CC[C@]4(C)[C@H]3CC[C@]12C
inactive: SK-MEL-2 melanoma 79.9% | SN12C renal 96.1% | UO-31 renal 83.7% | TK-10 renal 85.9% | ACHN renal 92.4% | CAKI-1 renal 72.9% | A498 renal 103% | MOLT-4 leukemia 83.9% | SR leukemia 68.9% | RPMI-8226 leukemia 65.5% | OVCAR-8 ovarian 94.3% | OVCAR-5 ovarian 87% | OVCAR-4 ovarian 89.9% | SK-OV-3 ovarian 101% | IGROV1 ovarian 93.9% | OVCAR-3 ovarian 122% | NCI/ADR-RES ovarian 98.9%

Cc1ccc(CSCc2ccc(C(=O)NC3CC3)o2)cc1
inactive: SK-MEL-2 melanoma 75.6% | SN12C renal 83.2% | UO-31 renal 74.7% | TK-10 renal 90.6% | ACHN renal 63.1% | CAKI-1 renal 64.5% | A498 renal 53.3% | CCRF-CEM leukemia 62.1% | MOLT-4 leukemia 62.6% | SR leukemia 18.2% | RPMI-8226 leukemia 52.1% | OVCAR-8 ovarian 72% | OVCAR-4 ovarian 69.1% | SK-OV-3 ovarian 108% | IGROV1 ovarian 89.2% | OVCAR-3 ovarian 74.6% | HS 578T breast 92.2% | NCI/ADR-RES ovarian 64.3%

Brc1ccccc1Cn1c(-c2cncs2)nc2ccccc21
inactive: SK-MEL-2 melanoma 95.4% | SN12C renal 85.1% | UO-31 renal 44.9% | TK-10 renal 82.6% | ACHN renal 72.8% | CAKI-1 renal 74.4% | A498 renal 71.6% | CCRF-CEM leukemia 78% | MOLT-4 leukemia 77.6% | RPMI-8226 leukemia 43.3% | OVCAR-8 ovarian 79.2% | OVCAR-5 ovarian 70.8% | OVCAR-4 ovarian 72.4% | SK-OV-3 ovarian 92.2% | IGROV1 ovarian 86.9% | OVCAR-3 ovarian 86.6% | HS 578T breast 69.5% | NCI/ADR-RES ovarian 83.5%

CC(=O)c1ccc(-n2c(-c3cc(-c4ccsc4)n[nH]3)n[nH]c2=S)cc1
inactive: SK-MEL-2 melanoma 86.9% | SN12C renal 98.3% | UO-31 renal 89.5% | TK-10 renal 98% | ACHN renal 88.4% | CAKI-1 renal 92.7% | A498 renal 111% | MOLT-4 leukemia 87.6% | SR leukemia 94% | RPMI-8226 leukemia 101% | OVCAR-8 ovarian 98.9% | OVCAR-5 ovarian 97.8% | OVCAR-4 ovarian 105% | SK-OV-3 ovarian 104% | OVCAR-3 ovarian 113%

CCOP(=O)(O)OP(=O)(O)OCC
inactive: SK-MEL-2 melanoma 128% | SN12C renal 105% | UO-31 renal 91.9% | TK-10 renal 103% | ACHN renal 97.6% | CAKI-1 renal 94.3% | A498 renal 110% | MOLT-4 leukemia 87.1% | SR leukemia 91.2% | RPMI-8226 leukemia 95.8% | OVCAR-8 ovarian 119% | OVCAR-5 ovarian 96.9% | OVCAR-4 ovarian 105% | SK-OV-3 ovarian 97.3% | IGROV1 ovarian 97.3% | OVCAR-3 ovarian 105% | NCI/ADR-RES ovarian 105%

C=CC[C@]1(O)CC[C@H]2[C@@H]3CCc4cc(O)ccc4[C@H]3CC[C@@]21C
inactive: SK-MEL-2 melanoma 90.6% | SN12C renal 96.1% | UO-31 renal 85.7% | TK-10 renal 107% | ACHN renal 94.5% | CAKI-1 renal 103% | A498 renal 97.2% | MOLT-4 leukemia 62% | SR leukemia 38.4% | RPMI-8226 leukemia 86.5% | OVCAR-8 ovarian 94.9% | OVCAR-5 ovarian 98.5% | OVCAR-4 ovarian 94.3% | SK-OV-3 ovarian 107% | IGROV1 ovarian 109% | OVCAR-3 ovarian 102% | NCI/ADR-RES ovarian 87.5%
